Structures can show the parent of a compound that is named as a salt.
Legend:
HCI01 = cells of a triple-negative basal-like breast cancer xenograft; test: cell viability of combination (% of vehicle); higher = less cytotoxic; settings: 1 µM; 72 h; partner dose: 10 nM
Protocol: (§1)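 PDX cells were treated for 72 h with each drug at 1 µM plus carfilzomib (10 nM; 100 nM for WHIM2). Luciferase viability is expressed as percent of vehicle.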

UCD52 = cells of a triple-negative basal-like breast cancer xenograft; test: as above; settings: 1 µM; 72 h; partner dose: 10 nM
Protocol: as §1

Row | SMILES | cell viability of combination (HCI01) | cell viability of combination (UCD52)
1 | COc1cc2c(Oc3ccc4[nH]c(C)cc4c3F)ncnc2cc1OCCCN1CCCC1 [Cediranib (AZD217)] + CC(C)C[C@H](NC(=O)[C@H](CCc1ccccc1)NC(=O)CN1CCOCC1)C(=O)N[C@@H](Cc1ccccc1)C(=O)N[C@@H](CC(C)C)C(=O)[C@@]1(C)CO1 [Carfilzomib] | 80.6 | 31.6
2 | CNC(=O)c1cc(Oc2ccc(NC(=O)Nc3ccc(Cl)c(C(F)(F)F)c3)cc2)ccn1 [Sorafenib] + CC(C)C[C@H](NC(=O)[C@H](CCc1ccccc1)NC(=O)CN1CCOCC1)C(=O)N[C@@H](Cc1ccccc1)C(=O)N[C@@H](CC(C)C)C(=O)[C@@]1(C)CO1 [Carfilzomib] | 69 | 49
3 | CN1CCN(CCCN2c3ccccc3Sc3ccc(C(F)(F)F)cc32)CC1.Cl.Cl [Trifluoperazine 2HCl] + CC(C)C[C@H](NC(=O)[C@H](CCc1ccccc1)NC(=O)CN1CCOCC1)C(=O)N[C@@H](Cc1ccccc1)C(=O)N[C@@H](CC(C)C)C(=O)[C@@]1(C)CO1 [Carfilzomib] | 76.2 | 59.5
4 | C[C@H]1O[C@@H](O[C@H]2[C@@H](O)C[C@H](O[C@H]3[C@@H](O)C[C@H](O[C@H]4CC[C@@]5(C)[C@H](CC[C@@H]6[C@@H]5C[C@@H](O)[C@]5(C)[C@@H](C7=CC(=O)OC7)CC[C@]65O)C4)O[C@@H]3C)O[C@@H]2C)C[C@H](O)[C@@H]1O [Digoxin] + CC(C)C[C@H](NC(=O)[C@H](CCc1ccccc1)NC(=O)CN1CCOCC1)C(=O)N[C@@H](Cc1ccccc1)C(=O)N[C@@H](CC(C)C)C(=O)[C@@]1(C)CO1 [Carfilzomib] | 40.7 | 16.9
5 | CCN(CC)CCNC(=O)c1c(C)[nH]c(C=C2C(=O)Nc3ccc(F)cc32)c1C.O=C(O)CC(O)C(=O)O [Sunitinib malate] + CC(C)C[C@H](NC(=O)[C@H](CCc1ccccc1)NC(=O)CN1CCOCC1)C(=O)N[C@@H](Cc1ccccc1)C(=O)N[C@@H](CC(C)C)C(=O)[C@@]1(C)CO1 [Carfilzomib] | 67.2 | 61.5
6 | COc1cccc2c1C(=O)c1c(O)c3c(c(O)c1C2=O)CC(O)(C(=O)CO)CC3OC1CC(N)C(O)C(C)O1.Cl (stereo unspecified) [Epirubicin HCl] + CC(C)C[C@H](NC(=O)[C@H](CCc1ccccc1)NC(=O)CN1CCOCC1)C(=O)N[C@@H](Cc1ccccc1)C(=O)N[C@@H](CC(C)C)C(=O)[C@@]1(C)CO1 [Carfilzomib] | 73.9 | 21
7 | C=C1C(=CC=C2CCCC3(C)C2CCC3C(C)C=CC(C)C(C)C)CC(O)CC1O (stereo unspecified) [Doxercalciferol] + CC(C)C[C@H](NC(=O)[C@H](CCc1ccccc1)NC(=O)CN1CCOCC1)C(=O)N[C@@H](Cc1ccccc1)C(=O)N[C@@H](CC(C)C)C(=O)[C@@]1(C)CO1 [Carfilzomib] | 67 | 44
8 | COc1nc2ccc(Br)cc2cc1[C@@H](c1ccccc1)[C@@](O)(CCN(C)C)c1cccc2ccccc12 [Bedaquiline fumarate] + CC(C)C[C@H](NC(=O)[C@H](CCc1ccccc1)NC(=O)CN1CCOCC1)C(=O)N[C@@H](Cc1ccccc1)C(=O)N[C@@H](CC(C)C)C(=O)[C@@]1(C)CO1 [Carfilzomib] | 77.1 | 68.8
9 | CCCCCOc1ccc(-c2ccc(-c3ccc(C(=O)N[C@H]4C[C@@H](O)[C@@H](O)NC(=O)[C@@H]5[C@@H](O)[C@@H](C)CN5C(=O)[C@H]([C@@H](C)O)NC(=O)[C@H]([C@H](O)[C@@H](O)c5ccc(O)cc5)NC(=O)[C@@H]5C[C@@H](O)CN5C(=O)[C@H]([C@@H](C)O)NC4=O)cc3)cc2)cc1 [Anidulafungin] + CC(C)C[C@H](NC(=O)[C@H](CCc1ccccc1)NC(=O)CN1CCOCC1)C(=O)N[C@@H](Cc1ccccc1)C(=O)N[C@@H](CC(C)C)C(=O)[C@@]1(C)CO1 [Carfilzomib] | 73.7 | 60
10 | COc1ccc2cc1Oc1ccc(cc1)CC1c3c(cc4c(c3Oc3cc5c(cc3OC)CCN(C)C5C2)OCO4)CCN1C (stereo unspecified) [Cepharanthine] + CC(C)C[C@H](NC(=O)[C@H](CCc1ccccc1)NC(=O)CN1CCOCC1)C(=O)N[C@@H](Cc1ccccc1)C(=O)N[C@@H](CC(C)C)C(=O)[C@@]1(C)CO1 [Carfilzomib] | 76.2 | 45.8
11 | CC(=O)c1cc2c(o1)C(=O)c1ccccc1C2=O [Napabucasin] + CC(C)C[C@H](NC(=O)[C@H](CCc1ccccc1)NC(=O)CN1CCOCC1)C(=O)N[C@@H](Cc1ccccc1)C(=O)N[C@@H](CC(C)C)C(=O)[C@@]1(C)CO1 [Carfilzomib] | 22.6 | 15.7
12 | COc1ccc2c(O[C@H]3CC4C(=O)N(C)CCCC/C=C\[C@H]5C[C@@]5(C(=O)NS(=O)(=O)C5CC5)NC(=O)[C@@H]4C3)cc(-c3nc(C(C)C)cs3)nc2c1C (stereo partly specified) [Simeprevir] + CC(C)C[C@H](NC(=O)[C@H](CCc1ccccc1)NC(=O)CN1CCOCC1)C(=O)N[C@@H](Cc1ccccc1)C(=O)N[C@@H](CC(C)C)C(=O)[C@@]1(C)CO1 [Carfilzomib] | 82.7 | 62.5
13 | CCOc1cc2ncc(C#N)c(Nc3ccc(OCc4ccccn4)c(Cl)c3)c2cc1NC(=O)C=CCN(C)C [Neratinib (HKI-272)] + CC(C)C[C@H](NC(=O)[C@H](CCc1ccccc1)NC(=O)CN1CCOCC1)C(=O)N[C@@H](Cc1ccccc1)C(=O)N[C@@H](CC(C)C)C(=O)[C@@]1(C)CO1 [Carfilzomib] | 87.8 | 48.7
14 | CCCCCCCCCCCC1=C(O)C(=O)C=C(O)C1=O [Embelin] + CC(C)C[C@H](NC(=O)[C@H](CCc1ccccc1)NC(=O)CN1CCOCC1)C(=O)N[C@@H](Cc1ccccc1)C(=O)N[C@@H](CC(C)C)C(=O)[C@@]1(C)CO1 [Carfilzomib] | 71.1 | 55.5
15 | CC(O)C(=O)O.CCOc1ccc2nc3cc(N)ccc3c(N)c2c1.O [Ethacridine lactate monohydrate] + CC(C)C[C@H](NC(=O)[C@H](CCc1ccccc1)NC(=O)CN1CCOCC1)C(=O)N[C@@H](Cc1ccccc1)C(=O)N[C@@H](CC(C)C)C(=O)[C@@]1(C)CO1 [Carfilzomib] | 74.3 | 66.7
16 | CC(Oc1cc(-c2cnn(C3CCNCC3)c2)cnc1N)c1c(Cl)ccc(F)c1Cl [(R)-Crizotinib] + CC(C)C[C@H](NC(=O)[C@H](CCc1ccccc1)NC(=O)CN1CCOCC1)C(=O)N[C@@H](Cc1ccccc1)C(=O)N[C@@H](CC(C)C)C(=O)[C@@]1(C)CO1 [Carfilzomib] | 146 | 49.1
17 | CN(C)CC=CC(=O)Nc1cc2c(Nc3ccc(F)c(Cl)c3)ncnc2cc1OC1CCOC1 (stereo unspecified) [Afatinib (BIBW2992)] + CC(C)C[C@H](NC(=O)[C@H](CCc1ccccc1)NC(=O)CN1CCOCC1)C(=O)N[C@@H](Cc1ccccc1)C(=O)N[C@@H](CC(C)C)C(=O)[C@@]1(C)CO1 [Carfilzomib] | 63.1 | 26.2
18 | C#Cc1cccc(Nc2ncnc3cc(OCCOC)c(OCCOC)cc23)c1 [Erlotinib] + CC(C)C[C@H](NC(=O)[C@H](CCc1ccccc1)NC(=O)CN1CCOCC1)C(=O)N[C@@H](Cc1ccccc1)C(=O)N[C@@H](CC(C)C)C(=O)[C@@]1(C)CO1 [Carfilzomib] | 66.8 | 49.1
19 | CO[C@H]1C[C@@H]2CC[C@@H](C)[C@@](O)(O2)C(=O)C(=O)N2CCCC[C@H]2C(=O)O[C@H]([C@H](C)C[C@@H]2CC[C@@H](OC(=O)C(C)(CO)CO)[C@H](OC)C2)CC(=O)[C@H](C)/C=C(\C)[C@@H](O)[C@@H](OC)C(=O)[C@H](C)C[C@H](C)/C=C/C=C/C=C/1C [Temsirolimus] + CC(C)C[C@H](NC(=O)[C@H](CCc1ccccc1)NC(=O)CN1CCOCC1)C(=O)N[C@@H](Cc1ccccc1)C(=O)N[C@@H](CC(C)C)C(=O)[C@@]1(C)CO1 [Carfilzomib] | 72.4 | 49.5
20 | CNC1CCC(c2ccc(Cl)c(Cl)c2)c2ccccc21.Cl (stereo unspecified) [Sertraline HCl] + CC(C)C[C@H](NC(=O)[C@H](CCc1ccccc1)NC(=O)CN1CCOCC1)C(=O)N[C@@H](Cc1ccccc1)C(=O)N[C@@H](CC(C)C)C(=O)[C@@]1(C)CO1 [Carfilzomib] | 72.1 | 61.1
21 | CCCCc1oc2ccc(NS(C)(=O)=O)cc2c1C(=O)c1ccc(OCCCN(CCCC)CCCC)cc1.Cl [Dronedarone HCl] + CC(C)C[C@H](NC(=O)[C@H](CCc1ccccc1)NC(=O)CN1CCOCC1)C(=O)N[C@@H](Cc1ccccc1)C(=O)N[C@@H](CC(C)C)C(=O)[C@@]1(C)CO1 [Carfilzomib] | 92.3 | 59.9
22 | Clc1ccc(C(Cn2ccnc2)OCc2c(Cl)cccc2Cl)c(Cl)c1.O=[N+]([O-])O (stereo unspecified) [Isoconazole nitrate] + CC(C)C[C@H](NC(=O)[C@H](CCc1ccccc1)NC(=O)CN1CCOCC1)C(=O)N[C@@H](Cc1ccccc1)C(=O)N[C@@H](CC(C)C)C(=O)[C@@]1(C)CO1 [Carfilzomib] | 92.6 | 61.5
23 | COc1cc2ncnc(Nc3ccc(F)c(Cl)c3)c2cc1NC(=O)C=CCN1CCCCC1 + CC(C)C[C@H](NC(=O)[C@H](CCc1ccccc1)NC(=O)CN1CCOCC1)C(=O)N[C@@H](Cc1ccccc1)C(=O)N[C@@H](CC(C)C)C(=O)[C@@]1(C)CO1 [Carfilzomib] | 68.1 | 34.1
24 | COc1cc(Nc2ncc(F)c(Nc3ccc4c(n3)N(COP(=O)(O)O)C(=O)C(C)(C)O4)n2)cc(OC)c1OC [Fostamatinib (R788)] + CC(C)C[C@H](NC(=O)[C@H](CCc1ccccc1)NC(=O)CN1CCOCC1)C(=O)N[C@@H](Cc1ccccc1)C(=O)N[C@@H](CC(C)C)C(=O)[C@@]1(C)CO1 [Carfilzomib] | 119 | 64.9
25 | CC(O)C(=O)O.CC(O)C(=O)O.CN1CCN(c2ccc3c(c2)NC(=C2C(=O)N=c4cccc(F)c4=C2N)N3)CC1 [Dovitinib Dilactic acid] + CC(C)C[C@H](NC(=O)[C@H](CCc1ccccc1)NC(=O)CN1CCOCC1)C(=O)N[C@@H](Cc1ccccc1)C(=O)N[C@@H](CC(C)C)C(=O)[C@@]1(C)CO1 [Carfilzomib] | 71.2 | 88.8
26 | COc1ccccc1OCCNCC(O)COc1cccc2[nH]c3ccccc3c12 (stereo unspecified) [Carvedilol] + CC(C)C[C@H](NC(=O)[C@H](CCc1ccccc1)NC(=O)CN1CCOCC1)C(=O)N[C@@H](Cc1ccccc1)C(=O)N[C@@H](CC(C)C)C(=O)[C@@]1(C)CO1 [Carfilzomib] | 76.8 | 61.4
27 | O=C(C=Cn1cnc(-c2cc(C(F)(F)F)cc(C(F)(F)F)c2)n1)NNc1cnccn1 + CC(C)C[C@H](NC(=O)[C@H](CCc1ccccc1)NC(=O)CN1CCOCC1)C(=O)N[C@@H](Cc1ccccc1)C(=O)N[C@@H](CC(C)C)C(=O)[C@@]1(C)CO1 [Carfilzomib] | 57.3 | 40.1
28 | CC(C)(C)c1ccc(C(=O)CCCN2CCC(OC(c3ccccc3)c3ccccc3)CC2)cc1 [Ebastine] + CC(C)C[C@H](NC(=O)[C@H](CCc1ccccc1)NC(=O)CN1CCOCC1)C(=O)N[C@@H](Cc1ccccc1)C(=O)N[C@@H](CC(C)C)C(=O)[C@@]1(C)CO1 [Carfilzomib] | 74 | 59.8

From the supplement of paper PMC6992640
